PubChem BioAssay AID1159580 (chemical genetic matrix, 2015)
About 2,000 (36%) of roughly 5,500 compounds were called active. Not shown: some 18% with an inconclusive outcome. Rule as the data show it: active = normalized growth mostly below about 0.91 (no sharp cut-off); inconclusive = no clear call, values can overlap the other calls; inactive = mostly above about 0.92. The list shows a part of the results.

Assay: chemical genetic growth profiling, strain panel (AID 1159580);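 also: tested at 20 µM; growth read once vehicle control cultures reached saturation at 30 °C; 1 = growth at the plate median or of vehicle wells; lower values mean less growth of the strain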
Conditions: growth OD

Measured: normalized growth

COC1=CC(=O)C=C(OC)C1=O
inactive: S. cerevisiae deletion strains, locus YKL009W, strain mrt4, active compounds read low 0.956 | S. cerevisiae deletion strains, locus YKL068W, active compounds read low 0.972 | S. cerevisiae deletion strains, locus YKL085W, strain MDH1 (second series), active compounds read low 0.981 | S. cerevisiae deletion strains, locus YKL085W, strain MDH1, active compounds read low 0.981 | S. cerevisiae deletion strains, locus YKL160W, strain elf1, active compounds read low 0.971 | S. cerevisiae deletion strains, locus YKL190W, strain CNB1, active compounds read low 0.989 | S. cerevisiae deletion strains, locus YKR001C, strain vps1, active compounds read low 0.995 | S. cerevisiae deletion strains, locus YKR026C, strain gcn3, active compounds read low 0.995 | S. cerevisiae deletion strains, locus YKR091W, strain srl3, active compounds read low 1 | S. cerevisiae deletion strains, locus YLL001W, strain dnm1, active compounds read low 0.996 | S. cerevisiae deletion strains, locus YLL026W, active compounds read low 0.991 | S. cerevisiae deletion strains, locus YLL041C, strain sdh2, active compounds read low 1.01 | S. cerevisiae deletion strains, locus YLR027C, strain aat2, active compounds read low 0.997 | S. cerevisiae deletion strains, locus YLR039C, strain RIC1, active compounds read low 0.981 | S. cerevisiae deletion strains, locus YLR058C, strain SHM2, active compounds read low 0.988 | S. cerevisiae deletion strains, locus YLR102C, strain apc9, active compounds read low 0.982 | S. cerevisiae deletion strains, locus YLR113W, strain HOG1, active compounds read low 0.998 | S. cerevisiae deletion strains, locus YLR221C, strain rsa3, active compounds read low 1 | S. cerevisiae deletion strains, locus YLR258W, strain gsy2, active compounds read low 0.997 | S. cerevisiae deletion strains, locus YLR262C, strain YPT6 (second series), active compounds read low 0.946 | S. cerevisiae deletion strains, locus YLR262C, strain YPT6, active compounds read low 0.967 | S. cerevisiae deletion strains, locus YLR268W, strain sec22, active compounds read low 0.989 | S. cerevisiae deletion strains, locus YLR320W, strain mms22, active compounds read low 0.955 | S. cerevisiae deletion strains, locus YLR330W, strain CHS5, active compounds read low 0.997 | S. cerevisiae deletion strains, locus YLR342W, strain FKS1 (second series), active compounds read low 1.02 | S. cerevisiae deletion strains, locus YLR342W, strain FKS1, active compounds read low 0.976 | S. cerevisiae deletion strains, locus YLR357W, strain rsc2, active compounds read low 0.99 | S. cerevisiae deletion strains, locus YLR370C, strain arc18, active compounds read low 1.01 | S. cerevisiae deletion strains, locus YLR371W, strain rom2, active compounds read low 0.989 | S. cerevisiae deletion strains, locus YLR384C, strain iki3, active compounds read low 0.986 | S. cerevisiae deletion strains, locus YLR418C, strain cdc73, active compounds read low 0.999 | S. cerevisiae deletion strains, locus YML016C, strain PPZ1, active compounds read low 0.994 | S. cerevisiae deletion strains, locus YML032C, strain rad52, active compounds read low 0.973 | S. cerevisiae deletion strains, locus YML120C, strain ndi1, active compounds read low 1.01 | S. cerevisiae deletion strains, locus YML124C, strain tub3, active compounds read low 0.987 | S. cerevisiae deletion strains, locus YMR058W, strain fet3, active compounds read low 1.02 | S. cerevisiae deletion strains, locus YMR078C, strain ctf18, active compounds read low 0.999 | S. cerevisiae deletion strains, locus YMR125W, strain sto1, active compounds read low 1.02 | S. cerevisiae deletion strains, locus YMR129W, active compounds read low 0.999 | S. cerevisiae deletion strains, locus YMR205C, strain PFK2, active compounds read low 0.983 | S. cerevisiae deletion strains, locus YMR223W, strain ubp8, active compounds read low 0.993 | S. cerevisiae deletion strains, locus YMR231W, strain pep5, active compounds read low 1.01 | S. cerevisiae deletion strains, locus YMR307W, strain GAS1, active compounds read low 1.12 | S. cerevisiae deletion strains, locus YNL067W, strain RPL9B, active compounds read low 0.997 | S. cerevisiae deletion strains, locus YNL071W, strain lat1, active compounds read low 0.989 | S. cerevisiae deletion strains, locus YNL183C, strain NPR1, active compounds read low 0.95 | S. cerevisiae deletion strains, locus YNL209W, strain ssb2, active compounds read low 0.996 | S. cerevisiae deletion strains, locus YNL233W, strain BNI4, active compounds read low 1.02 | S. cerevisiae deletion strains, locus YNL248C, strain rpa49, active compounds read low 1.01 | S. cerevisiae deletion strains, locus YNL250W, strain rad50, active compounds read low 0.987 | S. cerevisiae deletion strains, locus YNL271C, strain bni1, active compounds read low 0.99 | S. cerevisiae deletion strains, locus YNL298W, strain CLA4, active compounds read low 0.999 | S. cerevisiae deletion strains, locus YNL307C, strain MCK1, active compounds read low 0.992 | S. cerevisiae deletion strains, locus YNL322C, strain KRE1 (second series), active compounds read low 0.996 | S. cerevisiae deletion strains, locus YNL322C, strain KRE1, active compounds read low 0.993 | S. cerevisiae deletion strains, locus YNR049C, strain mso1, active compounds read low 1 | S. cerevisiae deletion strains, locus YNR052C, strain pop2, active compounds read low 1.01 | S. cerevisiae deletion strains, locus YOL006C, strain TOP1, active compounds read low 1.17 | S. cerevisiae deletion strains, locus YOL012C, strain htz1 0.746 | S. cerevisiae deletion strains, locus YOL147C, strain pex11, active compounds read low 0.988 | S. cerevisiae deletion strains, locus YOR001W, strain rrp6, active compounds read low 1 | S. cerevisiae deletion strains, locus YOR061W, strain CKA2, active compounds read low 0.965 | S. cerevisiae deletion strains, locus YOR069W, strain VPS5, active compounds read low 0.991 | S. cerevisiae deletion strains, locus YOR070C, strain gyp1, active compounds read low 0.996 | S. cerevisiae deletion strains, locus YOR080W, strain dia2, active compounds read low 1.01 | S. cerevisiae deletion strains, locus YOR083W, strain WHI5, active compounds read low 0.927 | S. cerevisiae deletion strains, locus YOR106W, strain vam3, active compounds read low 0.97 | S. cerevisiae deletion strains, locus YOR136W, strain idh2, active compounds read low 0.972 | S. cerevisiae deletion strains, locus YOR144C, strain elg1, active compounds read low 0.994 | S. cerevisiae deletion strains, locus YOR184W, strain ser1, active compounds read low 0.982 | S. cerevisiae deletion strains, locus YOR231W, strain MKK1, active compounds read low 1.01 | S. cerevisiae deletion strains, locus YOR265W, strain rbl2, active compounds read low 0.994 | S. cerevisiae deletion strains, locus YOR270C, strain vph1, active compounds read low 0.94 | S. cerevisiae deletion strains, locus YOR290C, strain snf2, active compounds read low 0.991 | S. cerevisiae deletion strains, locus YOR316C, strain cot1, active compounds read low 0.986 | S. cerevisiae deletion strains, locus YPL051W, strain arl3, active compounds read low 0.998 | S. cerevisiae deletion strains, locus YPL055C, strain LGE1, active compounds read low 1.04 | S. cerevisiae deletion strains, locus YPL078C, strain atp4, active compounds read low 0.962 | S. cerevisiae deletion strains, locus YPL106C, strain sse1, active compounds read low 0.994 | S. cerevisiae deletion strains, locus YPL240C, strain hsp82, active compounds read low 0.991 | S. cerevisiae deletion strains, locus YPL241C, strain CIN2, active compounds read low 0.986 | S. cerevisiae deletion strains, locus YPL256C, strain CLN2, active compounds read low 1.01 | S. cerevisiae deletion strains, locus YPR119W, strain clb2, active compounds read low 0.981 | S. cerevisiae deletion strains, locus YPR141C, strain kar3, active compounds read low 0.983 | S. cerevisiae deletion strains, locus YPR163C, strain tif3, active compounds read low 1 | S. cerevisiae deletion strains, locus YPR167C, strain met16, active compounds read low 0.976 | S. cerevisiae deletion strains, strain wtn01, active compounds read low 0.981 | S. cerevisiae strains, strain wild type, active compounds read low 1
